Data on 8 compounds can be found in PubChem BioAssay (NCI).

The structures appear in SMILES notation. This is part of a sample that, as a whole, favours compounds with a hit. Of some 83,000 tested, about 20% had one in any assay.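 Compound tested at a single concentration for 48 hours in 96-well plates; a percent growth value below 10 was scored as active.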 Values without a mark were called inactive. The source made the active and inactive calls.

Test systems include NCI-H23 lung; NCI-H226 lung; NCI-H322M lung; HOP-62 NSCLC; NCI-H460 lung; HOP-92 NSCLC; NCI-H522 lung; A549/ATCC NSCLC; 786-0 renal; COLO 205 colon; DU-145 prostate; K-562 leukemia; MALME-3M melanoma; MDA-MB-231 breast; RXF 393 renal; SF-268 CNS; SF-295 CNS; UACC-257 melanoma; M14 melanoma.
Common to all, as to test: NCI-60 one-dose screen, 48 h (100 = growth as untreated, 0 = no growth, -100 = all killed)
Holding throughout (conditions): 10 µM unless noted

On to `ClC1=C2NC=NC2n2c(nnc2-c2ccc(Cl)cc2)N1` (configuration not stated), for which the growth in the assay with NCI-H23 lung is 107%; with NCI-H226 lung it was 96.2%; in the assay on NCI-H322M lung it was 110%; with HOP-62 NSCLC, 98.7%; in the assay on NCI-H460 lung, 106%; in the assay on HOP-92 NSCLC, 109%. The growth in the assay with NCI-H522 lung is 73.2%; in the assay with A549/ATCC NSCLC it was 81.4%; with 786-0 renal, 97.2%; in the assay on COLO 205 colon it was 89.8%; with DU-145 prostate it was 112%; with K-562 leukemia, 91.1%. Besides, the growth is 129% with MALME-3M melanoma; 95.6% with MDA-MB-231 breast; 101% with RXF 393 renal; 111% in the assay on SF-268 CNS; 97.8% in the assay with SF-295 CNS; 101% in the assay on UACC-257 melanoma. Further, the growth in the assay with M14 melanoma was 102%.
Turning to `COc1ccc(-c2cnoc2-c2cc(OC)c3c(c2)OCCO3)cc1`, the growth with NCI-H23 lung is 16.7%; in the assay on NCI-H226 lung, 61.8%; with NCI-H322M lung, 45%; in the assay on HOP-62 NSCLC, -8.55% (active); with NCI-H460 lung, 3.25% (active); in the assay with HOP-92 NSCLC, 31%. Moreover, the growth in the assay with NCI-H522 lung was -39.1% (active); with A549/ATCC NSCLC it was 18.6%; with 786-0 renal, 8.21% (active); in the assay on COLO 205 colon it was -58.4% (active); in the assay with DU-145 prostate, -9.77% (active); in the assay on K-562 leukemia it was 6.93% (active). The growth with MALME-3M melanoma is 62.8%; in the assay with MDA-MB-231 breast, -23.8% (active); in the assay with RXF 393 renal it was 32.3%; in the assay on SF-268 CNS, 19.9%; in the assay on SF-295 CNS it was 9.28% (active); in the assay with UACC-257 melanoma, 69.7%. In addition, the growth with M14 melanoma is 7.58% (active).
Consider `COc1ccc(/C=C/C(=O)c2c(O)c(C)c(O)c3c2OC2=CC(O)=C(C(C)=O)C(=O)[C@]23C)cc1`, for which the growth is -32.9% (active) in the assay with NCI-H23 lung; -28.2% (active) with NCI-H226 lung; -17.9% (active) in the assay on NCI-H322M lung; -40% (active) in the assay on HOP-62 NSCLC; 1.69% (active) with NCI-H460 lung; -18.8% (active) in the assay on HOP-92 NSCLC. In addition, the growth in the assay with NCI-H522 lung was -32.2% (active); in the assay with A549/ATCC NSCLC, -26.8% (active); in the assay with 786-0 renal it was -29.7% (active); in the assay on COLO 205 colon, -74.1% (active); with DU-145 prostate, 8.23% (active); with K-562 leukemia, -21.3% (active). Also, the growth with MALME-3M melanoma is -57.1% (active); in the assay on MDA-MB-231 breast, -26.2% (active); with RXF 393 renal it was -33.3% (active); in the assay on SF-268 CNS it was -17.5% (active); in the assay with SF-295 CNS it was -22.7% (active); with UACC-257 melanoma it was -19.2% (active). For the same compound, the growth in the assay on M14 melanoma is -7.97% (active).
Consider `O=C1CC(c2nc3ccccc3s2)CN1C1CCCCC1` (configuration not stated), for which the growth with NCI-H23 lung was 90.4%; in the assay on NCI-H226 lung, 94.6%; in the assay on NCI-H322M lung, 91.2%; in the assay with HOP-62 NSCLC, 93.2%; in the assay on NCI-H460 lung it was 105%; in the assay with HOP-92 NSCLC, 84.9%. The growth is 92.7% with NCI-H522 lung; 98.9% with A549/ATCC NSCLC; 109% in the assay on 786-0 renal; 101% in the assay on COLO 205 colon; 104% in the assay with DU-145 prostate; 96.7% in the assay with K-562 leukemia. Besides, the growth with MALME-3M melanoma is 90.8%; in the assay on MDA-MB-231 breast, 86.8%; in the assay on RXF 393 renal, 107%; with SF-268 CNS, 99.1%; in the assay on SF-295 CNS, 92.9%; in the assay with UACC-257 melanoma it was 98.6%. In the assay with M14 melanoma, the growth was 99.1%.
Regarding `COc1c(C2CC(=O)Nc3c2cnn3Cc2ccco2)cc2c(c1OC)OCO2` (configuration not stated), the growth in the assay on NCI-H23 lung is 29.9%; with NCI-H226 lung, 44.7%; with NCI-H322M lung, 55.4%; with HOP-62 NSCLC it was 12.2%; in the assay on NCI-H460 lung, 2.88% (active); in the assay on HOP-92 NSCLC, 48.9%. In addition, the growth is -2.1% (active) in the assay with NCI-H522 lung; 27.6% in the assay with A549/ATCC NSCLC; 35.4% in the assay on 786-0 renal; -49.1% (active) in the assay on COLO 205 colon; 5.85% (active) in the assay on DU-145 prostate; 5.69% (active) in the assay on K-562 leukemia. Also, the growth with MALME-3M melanoma was 55.7%; in the assay with MDA-MB-231 breast, 16%; in the assay on RXF 393 renal, -30% (active); in the assay with SF-268 CNS it was 34.1%; in the assay on SF-295 CNS, -20.6% (active); with UACC-257 melanoma, 68.4%. In addition, in the assay with M14 melanoma, the growth is 9.85% (active).
On to `Cc1cc(OCc2ccc(C(F)(F)F)cc2)c2c(c1)C(=O)C=C(NCCN1CCCC1)C2=O`, for which the growth with NCI-H23 lung is 84.5%; in the assay with NCI-H226 lung, 93%; with NCI-H322M lung, 80.9%; in the assay on HOP-62 NSCLC, 83.1%; in the assay on NCI-H460 lung it was 43.9%; with HOP-92 NSCLC, 60.1%. Besides, the growth with NCI-H522 lung was 87.6%; with A549/ATCC NSCLC, 54.3%; in the assay on 786-0 renal, 58.5%; with COLO 205 colon, -77.4% (active); in the assay with DU-145 prostate, 76.2%; in the assay with K-562 leukemia it was -8.28% (active). In addition, the growth in the assay with MALME-3M melanoma is -45.4% (active); in the assay with MDA-MB-231 breast, 74.7%; with RXF 393 renal, 53.6%; in the assay on SF-268 CNS, 69%; in the assay on SF-295 CNS, 64.1%; in the assay with UACC-257 melanoma it was -92.4% (active). Also, the growth in the assay on M14 melanoma is -84.9% (active).
With `Nc1nc2c(c3ncccc13)C(c1cccc(Br)c1)Cc1ncccc1-2` (configuration not stated), the growth is 39.5% in the assay on NCI-H23 lung; 72% with NCI-H226 lung; 41.6% in the assay on NCI-H322M lung; 20.3% in the assay on HOP-62 NSCLC; 10.6% in the assay on NCI-H460 lung; 67.2% with HOP-92 NSCLC. Also, the growth with NCI-H522 lung is -12.4% (active); in the assay with A549/ATCC NSCLC, 9.92% (active); in the assay on 786-0 renal, 21.3%; with COLO 205 colon, -36.1% (active); with DU-145 prostate, 19.8%; with K-562 leukemia it was 10.3%. Further, the growth with MALME-3M melanoma is 58.4%; with MDA-MB-231 breast, 20.4%; in the assay on RXF 393 renal, -7.52% (active); in the assay on SF-268 CNS it was 56.4%; in the assay on SF-295 CNS it was 7.75% (active); in the assay on UACC-257 melanoma, 37.9%. In addition, the growth with M14 melanoma is 11.2%.
Take `Oc1c(Cl)cc(Cl)cc1CNc1nccnn1`: the growth in the assay with NCI-H23 lung is 102%; with NCI-H226 lung, 92%; in the assay on NCI-H322M lung it was 99.3%; with HOP-62 NSCLC, 103%; with NCI-H460 lung it was 109%; in the assay on HOP-92 NSCLC, 101%. Moreover, the growth is 105% with NCI-H522 lung; 102% in the assay on A549/ATCC NSCLC; 111% in the assay on 786-0 renal; 100% in the assay with COLO 205 colon; 101% in the assay with DU-145 prostate; 125% in the assay with K-562 leukemia. Moreover, the growth was 93.9% with MALME-3M melanoma; 104% with MDA-MB-231 breast; 108% in the assay with RXF 393 renal; 96.6% in the assay with SF-268 CNS; 101% in the assay on SF-295 CNS; 105% in the assay on UACC-257 melanoma. Besides, the growth in the assay with M14 melanoma is 91.9%.
